Assay results as given in PubChem BioAssay.
Activity calls are given as the source filed them.

Tests used:
[1] = test system: Human papillomavirus type 1a protein E7 (residues 44-93); assay: HPV1a E7 fragment binders on microarrays, primary screen, biochemical, small-molecule microarray, residues 44-93, 635 nm fluorescence (AID 1108); conditions: small-molecule microarray binding, fluorescence 635 nm; higher = more signal;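 also: E7 fragment applied at 1 µg/mL in TBST for 1 h at 4 C; score combines spot fluorescence with its signal to noise ratio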
[2] = modulators of HCV replicon luciferase signal, primary screen, HCV replication inhibitor project, Huh7 cells, luciferase reporter (AID 1109); conditions: 48 h, higher = more signal;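 also: huh7 hepatoma cells harbouring a luciferase neomycin HCV replicon reporter; luciferase luminescence as measure of HCV replicon replication; test concentration not given here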
[3] = molecular target: Left-right determination factor 2 (Homo sapiens) (UniProt O00292); assay: LEFTY2 binders on small-molecule microarrays, primary screen, biochemical, small-molecule microarray, 635 nm fluorescence scan (AID 1110); conditions: LEFTY2 binding, higher = more signal
[4] = molecular target: Calmodulin-1 (Homo sapiens) (UniProt P0DP23); assay: CALM1 binders on microarrays, EGTA buffer, profiling panel, biochemical, small-molecule microarray, Cy5-labelled CALM1 (AID 1111); conditions: Cy5-CALM1 binding fluorescence, higher = more signal;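 also: labelled calmodulin applied in Tris saline Tween buffer holding calcium plus EGTA and DTT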
[5] = molecular target: Calmodulin-1 (Homo sapiens) (UniProt P0DP23); assay: calcium-bound CALM1 binders on microarrays, profiling panel, artefact control for SMM control-protein annotation, biochemical, small-molecule microarray, Cy5-labelled CALM1, plus calcium (AID 1112); conditions: Cy5-CALM1 binding fluorescence, higher = more signal;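 also: score merges spot fluorescence with signal to noise from triplicate slides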
[6] = small-molecule microarray binders of probe aWnt5a, primary screen, biochemical, biotinylated probe, 635/667 nm fluorescence (AID 1113); conditions: higher = more signal;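 also: score merges 667 nm fluorescence intensity with signal-to-noise per printed feature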
[7] = small-molecule microarray binders of probe aShh, primary screen, biochemical, biotinylated probe, 635/667 nm fluorescence (AID 1114); conditions: higher = more signal;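 also: probe is biotin-labelled aShh protein from a stem cell growth factor screen; measures binding of labelled protein to compounds printed on the slide; score merges feature fluorescence at 667 nm with signal-to-noise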
[8] = small-molecule microarray binders of probe aNog, primary screen, biochemical, biotinylated probe, 635/667 nm fluorescence (AID 1115); conditions: higher = more signal;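 also: probe is biotinylated aNog protein used at 0.15 µg/mL for 1 h at 4 C; z-score combines 667 nm fluorescence of each spot with its signal to noise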
[9] = molecular target: Torsin-1A-interacting protein 1 (Homo sapiens) (UniProt Q5JTV8); assay: LAP1 binders from COS7 cell lysate, primary screen, small-molecule microarray, 635/667 nm fluorescence (AID 1116); conditions: COS7-hLAP1 lysate binding, 635 nm fluorescence, higher = more signal
[10] = molecular target: Alpha-bungarotoxin (Bungarus multicinctus) (UniProt P60615); assay: alpha-bungarotoxin binders on microarray, profiling panel, artefact control for SMM control protein annotation, biochemical, small-molecule microarray, Alexa647 label, 635/667 nm fluorescence (AID 1117); conditions: alpha-BTX-A647 binding fluorescence, higher = more signal
Albumin (Bos taurus) = Albumin (Bos taurus) (UniProt P02769); assay: bovine serum albumin binders on microarray, profiling panel, artefact control for SMM control protein annotation, biochemical, small-molecule microarray, Alexa647 label, 635/667 nm fluorescence (AID 1118); conditions: BSA-A647 binding, fluorescence 635 nm, higher = more signal;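 also: score merges 667 nm emission intensity and signal-to-noise per printed compound spot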
[11] = small-molecule microarray binders of probe aXIP, primary screen, biochemical, NeuroSMM set, 635/667 nm fluorescence (AID 1119); conditions: higher = more signal, called active from +8 up or from −8 down;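 also: probe is the protein aXip251-270 applied at 1 µg/mL to compound-printed slides; binding of probe to printed compounds measured as 667 nm fluorescence plus signal to noise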
[12] = small-molecule binders of probe aNOTCH3, primary screen, biochemical, small-molecule microarray, 635/667 nm fluorescence (AID 1120); conditions: higher = more signal;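 also: probe is a biotin-tagged antibody raised against NOTCH3 rather than NOTCH3 protein; score merges spot fluorescence near 667 nm with spot signal to noise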
[13] = small-molecule binders of probe aNOTCH2, primary screen, biochemical, small-molecule microarray, 635/667 nm fluorescence (AID 1121); conditions: higher = more signal;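 also: score merges feature fluorescence read at 667 nm with its signal to noise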
[14] = molecular target: Carbonic anhydrase 2 (Homo sapiens) (UniProt P00918); assay: CAII small-molecule binders, profiling panel, biochemical, small-molecule microarray, Alexa647-labelled CAII (AID 1122); conditions: CAII-A647 binding fluorescence, higher = more signal
[15] = COS7 lysate on small-molecule microarray, probe aHis, 635 nm (AID 1123); conditions: COS7 cell lysate, fluorescence, higher = more signal;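 also: z-score combines 667nm fluorescence intensity with signal-to-noise per printed compound spot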
[16] = compound binding in COS7 lysate, probe aLAP1, primary screen, cell lysate, small-molecule microarray (AID 1124); conditions: probe aLAP1, fluorescence, higher = more signal;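 also: lysate comes from COS7 cells expressing LAP1 and is applied at 0.3 µg/mL; score merges spot fluorescence near 667 nm with signal-to-noise over triplicate slides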
Sam68 (KHDRBS1) = assay: Sam68 small-molecule binders, primary screen, biochemical, small-molecule microarray, 635 nm fluorescence (AID 1125); conditions: small-molecule microarray binding, higher = more signal;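 also: score merges 667 nm channel intensity with signal to noise over triplicate slides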
[17] = test system: Chordin-like protein 2 (CHRDL2); assay: CHRDL2 small-molecule binders, primary screen, biochemical, small-molecule microarray, 635 nm fluorescence (AID 1126); conditions: small-molecule microarray binding, fluorescence 635 nm; higher = more signal;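 also: printed compound slides probed with Chrdl2 protein at 4 µg/mL for 1 h at 4 C; score merges 667 nm emission intensity with signal to noise over three replicate slides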
[18] = molecular target: Concanavalin-A (Canavalia ensiformis) (UniProt P02866); assay: ConA small-molecule binders, primary screen, artefact control for SMM control protein annotation, biochemical, small-molecule microarray, Alexa647 label, 635 nm (AID 1127); conditions: ConA-A647 binding fluorescence, higher = more signal;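 also: z combines 667 nm emission intensity with signal-to-noise across three replicate slides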
Concanavalin-A (Canavalia ensiformis), sequence (P02866 whole entry, looked up): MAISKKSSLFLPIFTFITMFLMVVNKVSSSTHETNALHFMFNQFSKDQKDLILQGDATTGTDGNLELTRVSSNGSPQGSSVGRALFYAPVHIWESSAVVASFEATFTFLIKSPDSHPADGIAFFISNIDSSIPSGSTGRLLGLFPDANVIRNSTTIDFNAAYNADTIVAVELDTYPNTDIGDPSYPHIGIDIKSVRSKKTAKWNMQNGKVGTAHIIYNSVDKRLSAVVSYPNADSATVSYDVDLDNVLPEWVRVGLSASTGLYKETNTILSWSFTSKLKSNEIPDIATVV

Albumin (Bos taurus), sequence (P02769 whole entry, looked up): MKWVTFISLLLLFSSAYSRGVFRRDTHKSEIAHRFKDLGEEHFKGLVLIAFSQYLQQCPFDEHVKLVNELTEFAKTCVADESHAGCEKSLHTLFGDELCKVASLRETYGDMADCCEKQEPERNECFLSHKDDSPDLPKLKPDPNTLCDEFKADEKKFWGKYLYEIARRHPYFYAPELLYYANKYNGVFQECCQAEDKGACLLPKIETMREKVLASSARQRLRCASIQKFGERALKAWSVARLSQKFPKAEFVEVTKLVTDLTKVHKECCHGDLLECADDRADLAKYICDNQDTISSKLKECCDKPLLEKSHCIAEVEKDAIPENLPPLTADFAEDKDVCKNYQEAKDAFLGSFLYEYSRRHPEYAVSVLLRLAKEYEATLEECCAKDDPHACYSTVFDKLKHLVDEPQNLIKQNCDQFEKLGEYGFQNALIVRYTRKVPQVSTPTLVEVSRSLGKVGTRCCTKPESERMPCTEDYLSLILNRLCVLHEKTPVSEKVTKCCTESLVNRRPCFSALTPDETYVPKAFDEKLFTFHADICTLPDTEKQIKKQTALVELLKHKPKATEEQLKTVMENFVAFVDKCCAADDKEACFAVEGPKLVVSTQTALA
Left-right determination factor 2 (Homo sapiens), sequence (O00292 whole entry, looked up): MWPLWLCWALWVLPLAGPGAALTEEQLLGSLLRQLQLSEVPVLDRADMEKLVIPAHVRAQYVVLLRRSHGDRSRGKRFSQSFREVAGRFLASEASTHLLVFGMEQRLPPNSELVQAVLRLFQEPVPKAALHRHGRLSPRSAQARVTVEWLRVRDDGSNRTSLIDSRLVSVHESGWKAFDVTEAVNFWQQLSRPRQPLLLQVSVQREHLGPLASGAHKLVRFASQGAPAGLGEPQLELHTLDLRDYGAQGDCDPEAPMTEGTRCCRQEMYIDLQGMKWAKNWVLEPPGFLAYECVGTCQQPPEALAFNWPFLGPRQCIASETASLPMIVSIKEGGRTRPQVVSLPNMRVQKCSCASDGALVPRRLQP
Alpha-bungarotoxin (Bungarus multicinctus), sequence (P60615 whole entry, looked up): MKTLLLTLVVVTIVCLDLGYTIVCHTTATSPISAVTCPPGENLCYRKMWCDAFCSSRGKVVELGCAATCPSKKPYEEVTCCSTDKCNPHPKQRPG
Torsin-1A-interacting protein 1 (Homo sapiens), sequence (Q5JTV8 whole entry, looked up): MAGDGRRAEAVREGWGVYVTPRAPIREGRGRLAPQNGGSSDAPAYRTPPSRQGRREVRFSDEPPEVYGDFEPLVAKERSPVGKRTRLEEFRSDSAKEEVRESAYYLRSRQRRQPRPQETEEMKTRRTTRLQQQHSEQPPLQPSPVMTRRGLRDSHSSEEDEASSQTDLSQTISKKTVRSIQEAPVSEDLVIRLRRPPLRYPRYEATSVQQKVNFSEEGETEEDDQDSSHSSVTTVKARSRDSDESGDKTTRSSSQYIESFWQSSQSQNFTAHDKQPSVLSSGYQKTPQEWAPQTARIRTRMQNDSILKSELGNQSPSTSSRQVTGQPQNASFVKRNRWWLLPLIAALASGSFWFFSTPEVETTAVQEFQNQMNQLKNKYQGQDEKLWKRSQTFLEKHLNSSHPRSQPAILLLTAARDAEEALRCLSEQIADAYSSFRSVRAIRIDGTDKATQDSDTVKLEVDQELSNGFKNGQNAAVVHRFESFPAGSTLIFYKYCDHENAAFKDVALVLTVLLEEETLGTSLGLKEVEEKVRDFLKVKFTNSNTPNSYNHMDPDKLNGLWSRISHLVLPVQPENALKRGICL

Structure (SMILES)	composite z-score [1]	z-score [2]	composite z-score [3]	composite z-score [4]	composite z-score [5]	composite z-score [6]	composite z-score [7]	composite z-score [8]	composite z-score [9]	composite z-score [10]	composite z-score (Albumin (Bos taurus))	composite Z-score [11]	composite z-score [12]	composite z-score [13]	composite z-score [14]	composite z-score [15]	composite z-score [16]	composite z-score (Sam68 (KHDRBS1))	composite z-score [17]	composite z-score [18]
CCOC(=O)C[C@H]1[C@H](OC(=O)c2ccccc2-c2ccccc2)[C@@H](NC(=O)c2ccc(-c3ccccc3)cc2)c2cc(OCCCO)ccc2N1C(=O)c1ccccc1	1.26	-1.81	0.572	0.455	-0.361	-0.16	-0.282	0.0273	0.539	0.57	0.822	0.148 (inactive)	0.0456	-0.11	0.222	0.961	-0.133	1.23	0.225	0.534
Cc1cccc(/C=C/C=O)c1	0.63	0.33	-0.478	0.613	0.207	-0.0944	-0.214	-0.104	-0.476	0.549	0.92	-0.77 (inactive)	-0.139	-0.104	-0.0363	0.93	0.364	0.339	-0.058	0.786
COCCOC(=O)N1C(=O)[C@@]2(c3cc(C#CC4(O)CCCCCC4)ccc31)[C@H](c1ccc(O)cc1)N1[C@H](c3ccccc3)[C@H](c3ccccc3)OC(=O)[C@H]1[C@@H]2C(=O)N1CCc2cc(OC)c(OC)cc2C1	-0.213	-0.302	-1.24	-0.548	-0.179	-0.145	0.0756	-0.321	0.282	-0.678	-0.189	0.131 (inactive)	-0.239	-0.197	0.859	0.288	0.347	0.0544	-0.861	0.3
[N-]=[N+]=NCc1ccccc1C[C@]1(C(=O)N2CCOCC2)N=C(c2ccc(OCCCO)cc2)O[C@H]1c1ccccc1	1.25	-3.07	-0.712	1.4	0.886	-0.0203	0.207	-0.376	0.68	1.02	0.905	0.271 (inactive)	0.0582	-0.14	0.501	1.07	0.444	0.965	-0.731	1.07
COCCCNC(=O)[C@@]1(C)c2ccccc2C(=O)N(Cc2ccccc2)[C@H]1c1ccc(CO)cc1	1.38	-1.86	-2.9	-0.652	-0.634	-0.124	0.0284	-0.255	1.64	-0.564	0.172	0.45 (inactive)	-0.274	-0.189	0.397	2.62	0.848	0.203	-1.5	0.17
O=C1OCC=C[C@H]2OC34C=CCN(Cc5ccccc5)C(=O)[C@H]3N(CCCO)C(=O)[C@@H]4[C@@H]12 (stereo not given in full)	1.22	-0.789	-0.406	1.19	0.918	0.0474	0.63	0.134	0.627	-0.162	0.792	2.97 (inactive)	0.577	0.0753	0.786	3.07	1.08	0.89	-0.888	0.226
CC(c1ccccc1)C(O)C1C=CC2C(=O)N(c3ccccc3)C(=O)C2N1Nc1ccccc1F (stereo not given)	1.4	-1.55	0.0648	-0.32	-0.539	0.0485	-0.203	-0.453	1.03	0.667	0.687	0.0197 (inactive)	0.0522	-0.0483	0.697	2.21	0.504	1.17	-0.474	0.77
C[C@H]1C2[C@H](Cc3ccccc3)NC(=O)[C@]23C(=O)N[C@H](Cc2ccccc2)C(=O)N[C@H](Cc2ccccc2)C(=O)NC/C=C/CCC/C=C/C3[C@@H]2O[C@]12C (stereo not given in full)	1.39	0.554	-0.0974	-0.343	-1.28	-0.124	-0.123	-0.0662	-0.564	0.617	0.63	0.312 (inactive)	-0.246	-0.115	0.312	1.25	0.338	0.179	0.8	0.472
O=C1OCC=C[C@H]2OC34C=CCN(c5ccc(Cl)cc5)C(=O)[C@H]3N(CCCO)C(=O)[C@@H]4[C@@H]12 (stereo not given in full)	-0.0068	-0.483	-0.59	-0.268	0.954	-0.15	-0.0769	-0.345	-0.0862	-0.43	-1.3	-0.265 (inactive)	-0.254	-0.164	0.96	0.446	-0.0727	-0.819	-1.6	-0.927
CN1C(=O)C2C=CC(C(O)c3ccccc3)N(NC(=O)OC(C)(C)C)C2C1=O (stereo not given)	1.32	0.316	-0.474	0.347	-0.197	-0.1	-0.221	0.401	0.452	0.966	0.959	0.0333 (inactive)	0.245	-0.0722	0.722	2.05	0.23	1.01	-0.33	0.442
C=CCN1C(=O)[C@@]2(O[C@@H](CCO)[C@H]([Si](C)(C)c3ccc(OC)cc3)[C@H]2C)c2cc(N3C(=O)COc4ccccc43)ccc21	1.33	-5.18	0.345	0.695	-0.334	0.149	-0.0626	-0.292	1.16	0.445	0.277	0.69 (inactive)	-0.141	-0.14	0.277	1.4	0.0661	1.29	-0.317	0.973
